# High-throughput results from PubChem.
# GCN5L2 inh: qHTS Assay for Inhibitors of GCN5L2. Histone acetyltransferase KAT2A (Homo sapiens), Q92830. GCN5L2 HAT assay, ThioGlo1 CoA-SH fluorescence. AID 504327, 2011. Potency, µM (top dose mostly 58.9 µM), for inactives: at the highest dose activity change, negative = inhibition, hits mostly inhibitors. hit rate 0.21% among 390,000
# Target sequence (Q92830 whole entry, looked up): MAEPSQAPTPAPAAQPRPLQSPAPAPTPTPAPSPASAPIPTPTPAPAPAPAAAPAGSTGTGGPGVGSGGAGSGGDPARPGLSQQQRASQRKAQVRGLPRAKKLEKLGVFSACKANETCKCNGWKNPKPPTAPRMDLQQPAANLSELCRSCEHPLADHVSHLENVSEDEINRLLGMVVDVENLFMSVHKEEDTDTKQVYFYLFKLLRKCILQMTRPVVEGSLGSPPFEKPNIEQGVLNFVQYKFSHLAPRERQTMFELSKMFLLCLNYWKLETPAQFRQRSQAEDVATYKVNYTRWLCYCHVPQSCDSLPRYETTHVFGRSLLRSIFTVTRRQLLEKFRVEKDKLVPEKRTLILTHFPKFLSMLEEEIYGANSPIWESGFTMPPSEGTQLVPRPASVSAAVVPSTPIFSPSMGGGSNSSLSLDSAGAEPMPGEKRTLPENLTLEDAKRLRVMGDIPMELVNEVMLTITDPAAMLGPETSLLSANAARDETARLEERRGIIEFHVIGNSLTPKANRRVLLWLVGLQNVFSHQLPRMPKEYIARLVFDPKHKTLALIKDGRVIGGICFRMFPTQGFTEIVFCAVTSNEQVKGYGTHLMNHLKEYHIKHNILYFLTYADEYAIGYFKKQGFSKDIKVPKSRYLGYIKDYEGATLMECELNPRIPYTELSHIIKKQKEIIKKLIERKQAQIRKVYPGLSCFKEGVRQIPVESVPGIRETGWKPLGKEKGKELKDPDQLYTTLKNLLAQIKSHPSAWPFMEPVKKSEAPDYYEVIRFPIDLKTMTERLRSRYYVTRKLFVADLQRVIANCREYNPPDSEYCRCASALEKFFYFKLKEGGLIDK
#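 GCN5L2 (20nM final) in 50mM HEPES, 0.1mM EDTA pH 7.5, 0.01% Tween-20 was preincubated 15 min at room temperature with compound, then given ThioGlo1 (50uM), H3(1-25) peptide (75uM) and acetyl-CoA (70uM); CoA-thiol fluorescence (Ex340/Em540) was read at 0 and 20 min.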
# rTrxR1 inhibitor: qHTS Assay for Inhibitors of Mammalian Selenoprotein Thioredoxin Reductase 1 (TrxR1): qHTS; Thioredoxin reductase 1, cytoplasmic (Rattus norvegicus), O89049; hit rate 1% among 390,000; Potency, µM (series often up to 114 µM), for the others: at the top dose activity change, negative = inhibition, hits mostly inhibitors; recombinant rTrxR1, NADPH fluorescence consumption, selenite substrate; also: nearly all actives have a fitted effect of over 65% in size
#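 Rat TrxR1 (90 nM in the dispensed reagent) was pre-reduced with 400 uM NADPH for 5 min at room temperature, then incubated with compound for 15 min. After 400 uM selenite was added, NADPH fluorescence (Ex 340/Em 450 nm) was followed for 8 min.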
# TrxR1 substrate: qHTS Assay for Substrates of Mammalian Selenoprotein Thioredoxin Reductase 1 (TrxR1): qHTS | Thioredoxin reductase 1, cytoplasmic (Rattus norvegicus), O89049 | purified TrxR1 substrate turnover, NADPH consumption readout | Potency, µM (series often up to 114 µM), for inactives: at the highest dose activity change, negative = substrate turnover | hit rate 0.01% among 390,000 | AID 588456, 2011; also: nearly all actives have a fitted effect of over 50% in size
#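 Rat TrxR1, dispensed at 90 nM, was prereduced with 400 uM NADPH (final) for 5 min at ~22 deg C, then incubated with compound 15 min before 400 uM selenite. A first-read NADPH fluorescence drop versus no-compound background flagged substrates.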
# VDR inh: Inhibitors of the vitamin D receptor (VDR): qHTS | hit rate 0.93% among 400,000 | VDR-SRC2-3 peptide fluorescence polarization, 2 h | AID 504847, 2011 | Potency, µM, for the others: max response, negative = inhibition, most hits filed as inhibitors | Vitamin D3 receptor (Homo sapiens), P11473
#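 Two reagent solutions held at 4 deg C in the dark were dispensed, compounds pinned at 23 nl, and the mixture incubated 2 h at room temperature. Read-out: fluorescence polarization of VDR–SRC2-3 peptide binding.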
# The depositor's hits bear a star; i = inactive; u = inconclusive; x = no result given; [ ] = remark or other dose. An excerpt weighted towards active compounds, which were near 1.8% of everything screened. Calls follow the shape of the dose curve; as a rule, active = well fitted curve in the direction sought with a large enough effect; inconclusive = small, poorly fitted or top-dose-only effect, or another doubt; inactive = no such curve, though single readings can be large; an effect the other way counts as inactive or inconclusive. % is scaled to controls: 0 for no effect and ±100 for the full control effect; potency is read from the fitted curve at half-maximal effect.
SMILES,GCN5L2 inh,rTrxR1 inhibitor,TrxR1 substrate,VDR inh
CCCc1cc(=O)oc2c(CN3CCCC3)c(O)ccc12,u,u,i,-0.2%
Cc1[nH]n(-c2ccccc2)c(=S)c1C=NCCCN=Cc1c(C)[nH]n(-c2ccccc2)c1=S,17.8µM*,-27.6%,-6.8%,u
CCOC(=O)C1=C(C)N(c2ccc(C)cc2)C(=O)/C1=C\c1ccc(O)c(OC)c1,u,17.8µM*,4.3%,u
Cc1ccc(S(=O)(=O)N2CCN(C(=O)/C=C/c3ccco3)CC2)cc1,2.6%,8.4%[57.1 µM],6.3%[57.1 µM],-1.3%
CCSC1=NSC2=NC(=O)/C(=C\c3coc4ccccc4c3=O)C(=N)N12,u,-33.8%,-0.3%,79.4µM*
COC(=O)CSc1ncnc2c1sc1nc(-c3ccco3)c3c(c12)CC(C)(C)OC3,-19.2%,x,x,x
O=C1C(Cl)=C(Nc2ccc3cn[nH]c3c2)C(=O)c2ccccc21,-3.2%,u,u,u
N=c1n(CCN2CCCCC2)c2ccccc2n1CC(=O)c1cccs1,2.3%,3.8%,-1.7%,-0.6%
CCC(CC)c1nnc(NC(=O)CS(=O)(=O)c2ccc(C)cc2)s1,-4.8%,u,-2.8%,44.7µM*
CC(C)(C)n1ncc2c(=O)n(Cc3cc(F)ccc3Cl)cnc21,x,-10.5%,-5.7%,x
COc1cc(NC(=O)COCc2cc(-c3ccc4c(c3)OCO4)on2)c(OC)cc1Cl,-3.1%,-2.4%,-1.8%,16.1%
C/C=C\C=C/C(=O)Nc1cccc(C2=NOC3(C2)C[C@H](C(N)=O)N(C(=O)CC)C3)c1 (some centres not stated),-9.8%,14.1µM*,-3.2%[57.1 µM],-20.1%
Cc1ccc(Cl)cc1N1CCN(C(=O)CCC(=O)O)CC1,0.9%,-6.4%,15.7%,-4.8%
CC[N+]1(C)CCC(O)(/C=C/c2ccccc2)C(C(=O)/C=C/c2ccccc2)C1 (configuration not stated),x,0.316µM*,11.1%[11.4 µM],50.1µM*
COc1ccccc1NS(=O)(=O)c1cc(NC(=O)C(C)C)ccc1N1CCCCC1,-8.5%,5.5%[57.1 µM],3.3%[57.1 µM],79.4µM*
COc1ccc(C(=O)OCCN2CCCCC2)cc1,-2.4%,-1.7%,-2.1%,-1.9%
Cc1ccc(/C=C/C(=O)Nc2cccnc2)o1,-18.1%,31.6µM*,4.4%[57.1 µM],-5.6%
CCOc1cc(/C=C2\C(=O)N(Cc3ccco3)C(C)=C2C(=O)OC)ccc1O,-1.1%,22.4µM*,-9.2%,u
CS(=O)(=O)N1CCC[C@@]2(CCN(C(c3ccccc3)c3ccccc3)C2)C1,-13.3%,x,x,0.9%
O=[N+]([O-])C(/C=C(\Cl)[N+](=O)[O-])=C(N1CCCCC1)N1CCCCC1,-12.2%,20µM*,-19.1%,-18.1%
COc1ccccc1NS(=O)(=O)c1cc(NC(=O)c2sccc2C)ccc1N1CCCC1,-11.3%,-1.3%[57.1 µM],3.7%[57.1 µM],89.1µM*
CN(C)c1ccc(NC2=C(Cl)C(=O)c3ccccc3C2=O)cc1,-10.1%,2.82µM*,3.9%,-21.9%
Nc1[nH]c(=O)[nH]c(=O)c1N=Cc1ccccc1,x,90.6%[57.1 µM],276.0%[57.1 µM],70.8µM*
Cc1ccc(S(=O)(=O)NCCOC(=O)Nc2sc(=S)n(C)c2C)cc1,-9.9%,7.08µM*,2.7%,-11.1%
Cc1ccc(-c2ccc(CCC(=O)O)n2C(C)C)cc1,-1.1%,-33.6%,21.0%,-0.2%
SMILES,GCN5L2 inh,rTrxR1 inhibitor,TrxR1 substrate,VDR inh
CCCSc1oc(-c2cccs2)nc1S(=O)(=O)c1ccc(C)cc1,1.4%,14.1%,17.7%,-1.3%
O=C(/C=C/c1ccc(Br)o1)NCCCN1CCOCC1,-5.6%,8.91µM*,-2.5%,-10.4%
COc1ccc(N(C(=O)c2ccc(S(=O)(=O)N3CCOCC3)cc2)C2C=CS(=O)(=O)C2)cc1 (configuration not stated),2.24µM*,21.8%,5.1%,33.3%
Nc1nc(N)c2c(Oc3ccc(F)cc3)cccc2n1,x,2.5%,31.7%,x
O=C(c1ccc2c(=O)n(Cc3ccco3)c(=S)[nH]c2c1)N1CCN(Cc2ccc3c(c2)OCO3)CC1,x,-17.2%,6.3%,-5.8%
CCN1CCN(CCCNC(=O)Cn2c(-c3cccs3)cc3cc(F)ccc32)CC1,1.4%,-4.9%,56.6%,9.7%
O=C(O)CCc1ccc(-c2cccs2)o1,-24.4%,u,10.8%[57.1 µM],u
COc1ccccc1N1CCN(C(=O)CCS(=O)(=O)c2cc(Br)cc3c2N(C(=O)C2CC2)CC3)CC1,-1.3%,-18.5%,-9.2%,-9.2%
Cc1ccc(C2NC(=O)c3c(sc4c3CCN(C)C4)N2)s1 (configuration not stated),-10.4%,24.2%[57.1 µM],140.2%,u
CCCS(=O)(=O)c1nc(S(=O)(=O)c2ccc(C)cc2)c(NCc2ccccc2)s1,-3.2%,-10.7%,-6.9%,4.1%
N#Cc1ncc(Cc2ccccc2)nc1C#N,-17.2%,-7.5%,3.6%,79.4µM*
CCOc1ccc(N(CC)S(=O)(=O)N2CCCC(C(=O)Nc3cc(Cl)ccc3OC)C2)cc1 (configuration not stated),-8.4%,15.4%,-10.7%,12.0%
C/C=C/C=C\C(=O)Nc1cccc(C2=NOC3(C2)C[C@@H](C(N)=O)N(C(=O)/C(C)=C/C)C3)c1 (some centres not stated),23.5%,11.2µM*,2.4%[57.1 µM],-20.5%
O=Cc1s/c(=N\S(=O)(=O)c2ccccc2)n(CCCCl)c1Cl,-11.5%,u,4.6%,22.4µM*
O=C(c1cccc(F)c1)N1CCC2(CC1)CCN(c1ccccn1)CC2,-0.1%,x,x,-12.6%
c1ccc(Cn2c(SCc3nc4ccccc4s3)nnc2-c2ccco2)cc1,-12.1%,10µM*,7.9%[57.1 µM],-23.7%
N#Cc1c(NC(=O)c2ccccc2Cl)n(Cc2ccccc2)c2nc3ccccc3nc12,u,-5.9%,-10.4%,u
CC1CCC2C(C)C3C(CC4[C@@H]5CC=C6C[C@@H](O)CC[C@]6(C)C5CC[C@]34C)N2C1 (some centres not stated),2.4%,x,x,3.7%
CS(=O)(=O)c1ccc(Cl)c(NC(=O)Cc2c(F)cccc2Cl)c1,19.5%,-5.2%,-8.0%,-14.0%
C/C=C(\NNC(C)=O)c1ccc(O)cc1,x,u,0.6%,x
Cc1ccc(-c2csc(NC(=O)/C=C/c3ccco3)c2C(=O)O)cc1,-22.3%,35.5µM*,-6.5%,-23.5%
O=c1[nH]c(/C=C\c2ccc(O)cc2)nc(O)c1[N+](=O)[O-],-24.7%,u,-25.0%,-25.9%
O=C(c1csnn1)N1CCC2(CC1)CN(c1cccc(-c3ccccc3)c1)C2,-16.0%,x,x,-21.5%
